# Measured values from PubChem BioAssay AID588342 (National Center for Advancing Translational Sciences (NCATS), 2011).
# The whole screen tested about 360,000 compounds, of which about 25,000 (6.9%) were called active. Not shown: some 9% with an inconclusive outcome. Calls follow the shape of the dose curve; as a rule, active = well fitted inhibition curve with a large enough effect; inconclusive = small, poorly fitted or top-dose-only effect; inactive = flat fitted curve, though single readings scatter. The sample as a whole holds a higher share of actives than the screen did.
# Biological target: Luciferin 4-monooxygenase (Photinus pyralis) (UniProt P08659)
# Sequence (P08659 whole entry, looked up): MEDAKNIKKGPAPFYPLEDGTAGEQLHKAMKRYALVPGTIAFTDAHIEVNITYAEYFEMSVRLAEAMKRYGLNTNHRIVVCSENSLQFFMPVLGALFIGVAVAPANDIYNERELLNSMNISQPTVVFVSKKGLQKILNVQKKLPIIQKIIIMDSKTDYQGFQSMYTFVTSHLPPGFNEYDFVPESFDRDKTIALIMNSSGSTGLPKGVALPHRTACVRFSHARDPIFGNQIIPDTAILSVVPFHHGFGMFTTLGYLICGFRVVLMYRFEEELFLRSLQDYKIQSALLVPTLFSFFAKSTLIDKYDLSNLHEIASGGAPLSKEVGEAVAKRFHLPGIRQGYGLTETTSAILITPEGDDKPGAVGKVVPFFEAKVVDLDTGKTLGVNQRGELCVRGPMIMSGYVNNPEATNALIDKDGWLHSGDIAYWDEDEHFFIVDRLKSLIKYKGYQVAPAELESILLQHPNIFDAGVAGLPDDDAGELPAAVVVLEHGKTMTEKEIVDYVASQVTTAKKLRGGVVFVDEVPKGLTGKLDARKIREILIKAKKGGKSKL
# Assay: qHTS profiling assay for firefly luciferase inhibitor/activator using purifed enzyme and Km concentrations of substrates (counterscreen for miR-21 project); also: nearly all actives have a fitted effect of over 55% in size;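 as to activity change, negative = inhibition: plate controls were vehicle for no effect and reference inhibitor for full effect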
# Settings: purified FLuc, luminescence inhibition; series mostly up to 57.5 µM; activity change, negative = inhibition: at the top concentration
# Method in brief: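 Purified P. pyralis luciferase, 10 nM final, with Km-level 10 uM D-luciferin and 10 uM ATP in 50 mM Tris acetate pH 7.5, 10 mM Mg acetate, 0.01% Tween-20, 0.05% BSA; 6-point qHTS titration about 60 µM downward; luminescence read.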
# Potency is read from the fitted curve at half-maximal effect.
SMILES,"activity change, negative = inhibition",Potency
CCOc1ccc(-n2c(SCC(N)=O)nnc2-c2ccco2)cc1,-0.757% (inactive),
S=C(NCc1cccnc1)Nc1ccc(Cl)cc1Cl,-0.282% (inactive),
CCc1cccc(NC(=O)CN(C)S(=O)(=O)c2ccc3[nH]c4c(c3c2)CCCC4)c1,-18.7% (inactive),
Cc1ccc(C)c(OCCC(=O)Nc2cccc(S(=O)(=O)N3CCCC3)c2)c1,-0.118% (inactive),
CCCn1c(NCc2ccccc2F)nc2ccccc21,-15.2% (inactive),
O=C(COC(=O)c1ccccc1Br)Nc1nnc(-c2ccccc2)o1,-7.96% (inactive),
CCOc1ccc(CNC(=O)C2CCN(c3nnc(-n4cccc4CNc4ccc(C)cc4)s3)CC2)cc1OC,0.851% (inactive),
O=C(N/N=C/c1ccc(OC(=O)c2ccccc2Cl)cc1)c1ccc(O)cc1,-2.37% (inactive),
O=C(O)/C=C/c1cn(-c2ccccc2)nc1-c1cccs1,,21.3 µM (active)
CCc1ccc(NC(=O)c2cc(S(=O)(=O)NC3CCCCCC3)ccc2F)cc1,-8.51% (inactive),
O=C(c1cnn2ccccc12)N1CCc2ccccc21,,6.75 µM (active)
O=C(/C=C/c1cn(-c2ccccc2)nc1-c1ccc2c(c1)OCCO2)NCCCN1CCOCC1,-10.5% (inactive),
O=C(CSc1nc(=O)n2ccccc2n1)Nc1ccc2c(c1)OCCO2,-14.3% (inactive),
COc1cc(C2C(C(=O)c3sc(C)nc3C)=C(O)C(=O)N2CCN(C)C)cc(OC)c1OC (stereo unspecified),-2.01% (inactive),
Cc1c(/C=N/N2C(=O)C3C4C=CC(C4)C3C2=O)c2ccccc2n1C (stereo unspecified),1.31% (inactive),
Cc1ccc(S(=O)(=O)N2CCC(C(=O)Nc3cc(C)ccc3C)CC2)cc1,-1.47% (inactive),
CSCCNCc1cn(-c2ccc(F)cc2F)nc1-c1ccccc1C,1.46% (inactive),
COc1ccc(-c2c(C#Cc3ccccc3)c3ccccc3n2C)cc1,,12 µM (active)
CCc1ccccc1OCC(=O)Nc1ccc2c(c1)OCCO2,,10.7 µM (active)
COc1ccc(C(=O)NCC(c2ccc(N(C)C)cc2)N2CCc3ccccc32)c(OC)c1 (stereo unspecified),-7.32% (inactive),
O=C(COC(=O)c1ccncc1)c1ccccc1,,23.9 µM (active)
Cc1ccc(NC(=O)c2cnc(SCC(=O)NCC3CCCO3)n(C)c2=O)cc1 (stereo unspecified),,9.53 µM (active)

SMILES,"activity change, negative = inhibition",Potency
O=C(CN1CCc2ccccc2C1)Nc1cccc(S(=O)(=O)N2CCOCC2)c1,0.0865% (inactive),
CCC(Sc1nnc(-c2ccc(OC)cc2)c(-c2ccc(OC)cc2)n1)C(=O)NC1CCCCC1 (stereo unspecified),-1.88% (inactive),
COc1ccccc1CCC(=O)NNC(=O)c1ccncc1,0.895% (inactive),
CN(C)c1ccc(N/C=C/C(=O)C(F)(F)F)cc1,,10.7 µM (active)
O=C(Nc1ccc(Cl)cn1)c1ccc2c(c1)OCCO2,,1.35 µM (active)
O=C1CC(c2nnc(Cc3ccc(Cl)cc3)o2)CN1c1ccccc1 (stereo unspecified),-8.02% (inactive),
COc1cc2ccccc2cc1C(=O)Nc1ccncc1,,12 µM (active)
Cc1cc(N2CCN(c3cccc(C(F)(F)F)c3)CC2)n2nc(-c3ccccc3)nc2n1,-0.73% (inactive),
COc1ccc(-c2ocnc2C(=O)Nc2ccc3c(c2)CCC3)cc1,,7.57 µM (active)
Cc1ccc(NC(=O)c2oc3ccccc3c2NC(=O)Cc2cccs2)cc1,1.25% (inactive),
CNC(=O)c1ccc(-c2nc(CN3CCc4ccccc43)c(C)o2)cc1,-0.293% (inactive),
Cc1ccc(C)n1-c1nnc(N2CCC(C(=O)NCc3ccccc3Cl)CC2)s1,4.23% (inactive),
CCc1cccc(CC)c1NC(=O)COc1ccccc1C(=O)c1cc(C#N)c(=O)n(C2CCCCC2)c1,0.626% (inactive),
COc1ccc(NS(=O)(=O)c2ccc(NC(=S)NC(=O)/C=C/c3ccc(C)cc3)cc2)nn1,-2.64% (inactive),
O=C(Nc1ccon1)c1nc[nH]c1C(=O)NCc1ccccc1,3.38% (inactive),
Cc1ccc2nc3c(cc(C(=O)NC4CCCCC4)c(=N)n3C(C)C)c(=O)n2c1,-2.1% (inactive),
CCOC(=O)C1CCCN(C(=O)c2ccc(-n3ccc4ccccc43)s2)C1 (stereo unspecified),-16.1% (inactive),
Cc1nnc(SCc2ccc(C(=O)c3ccc(Cl)cc3)o2)n1-c1ccccc1,,15.1 µM (active)
CC1CCCN(c2nc3c(S(=O)(=O)c4ccc(C(C)C)cc4)nnn3c3ccsc23)C1 (stereo unspecified),5.49% (inactive),
COc1ccc(CNC(=O)c2ccc(NS(=O)(=O)c3ccc4[nH]c(=O)[nH]c4c3)cc2)cc1OC,0.241% (inactive),
COC(=O)CCC(=O)N1CCCC(CO)(Cc2ccccc2)C1 (stereo unspecified),,15.1 µM (active)
CCO[C@H]1OC(C(=O)Nc2ccccc2)=C[C@@H](C2CC2)[C@@H]1CCCO,-2.36% (inactive),

SMILES,"activity change, negative = inhibition",Potency
COc1ccc(S(=O)(=O)N(C)CC(=O)Nc2ccc3c(c2)OCCO3)cc1OC,-12.7% (inactive),
O=C(c1cccc(S(=O)(=O)Nc2ccccc2Cl)c1)N1CCN(C(=O)c2ccco2)CC1,-4.73% (inactive),
CCNc1nc(-c2cc3ccccc3o2)cs1,,0.601 µM (active)
COc1ccc(-c2nn(-c3ccccc3)cc2/C=C\C(=O)N2CCOCC2)cc1[N+](=O)[O-],0.818% (inactive),
O=C1c2ccccc2C(=O)N1CCC#Cc1ccc2cc(C3(O)CCCCC3)oc(=O)c2c1,1.37% (inactive),
O=C(Nc1cccc(-c2nc3ccccc3o2)c1)c1cccc(Br)c1,-18.3% (inactive),
COCCNC(=O)CSc1nc(-c2ccccc2)[nH]c1-c1ccc(C)cc1,-6.21% (inactive),
Cc1ccc2nc(COc3cccc(NC(=O)c4ccccc4Cl)c3)cc(=O)n2c1,,10.7 µM (active)
COc1ccc(CCNC(=O)c2ccccc2-c2ccccc2C(=O)O)cc1OC,2.35% (inactive),
Cc1ccc2nc(COc3cccc(NC(=O)Nc4ccc(C)c(Cl)c4)c3)cc(=O)n2c1,-15.5% (inactive),
CCc1ccc(NC(=O)c2cc(S(=O)(=O)N3CCCC(C)C3)cn2C)cc1 (stereo unspecified),-1.37% (inactive),
CCOc1ccc(NC(=O)Cn2c(C)ccc(C#N)c2=O)cc1,-4.3% (inactive),
Cc1ccc(-n2c(C)cc(/C=N\NC(=O)CC(=O)NC(C)C)c2C)cc1,,13.5 µM (active)
O=[N+]([O-])c1ccc2c(c1)C(N1CCOCC1)/C(=C/C1(O)CCCCC1)O2 (stereo unspecified),-4.29% (inactive),
COc1ccc(-n2c(=O)c3sc4ccccc4c3n(CC(=O)Nc3cccc(C)c3)c2=O)cc1,-12.3% (inactive),
Cc1c(NC(=O)C(C)OC(=O)c2cc3c4ccccc4n(C)c3s2)c(=O)n(-c2ccccc2)n1C (stereo unspecified),-17.6% (inactive),
Cc1nc2cc(NC(=O)NC3CC3)ccc2n1C,-15% (inactive),
Cc1cc(C)c(C#N)c(N2CCC(C(N)=O)CC2)n1,2.33% (inactive),
Cc1cccc(OCC(=O)N(Cc2ccc(C(C)C)cc2)Cc2ccco2)c1C,0.0838% (inactive),
CC(=O)N(C)c1ccc(NC(=O)Nc2cccc3ccccc23)cc1,,8.49 µM (active)
COc1ccc(CCNC(=O)c2ccc3c(c2)nc(C)n3-c2ccc(Br)cc2)cc1OC,-2.6% (inactive),
Cc1cc(SCc2c(F)cccc2Cl)nc(=O)[nH]1,1.07% (inactive),
